# Compounds with a hit are over-represented: about 3.5% of the library has one in this group of screens.
# MBD2 DNA inh – blocks human MBD2 binding to methylated DNA; actives 0.31% (n = 370,000); Q9UBB5; TR-FRET, MBD2 binding to methylated oligonucleotide; inhibition, % at 4.4 µM; in the data active means inhibition above about 13%
# rCAG binder – binds r(CAG) RNA repeats | actives 1.3% (n = 370,000) | AID 651821 | r(CAG) RNA repeat, TO-PRO-1 dye displacement fluorescence | inhibition, % at 3 µM;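 active means inhibition above the plate cutoff, the mean of all test compounds on that plate plus 3 SD, cut at about 35% in these data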;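 further: higher means more dye released from RNA so lower well fluorescence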
# LEDGF integ inh – blocks HIV-1 LEDGF/p75-dependent DNA integration; actives 0.64% (n = 370,000); TR-FRET IN-LEDGF/p75 DNA integration, Eu/Cy5; inhibition, % at 3.7 µM; AID 743269;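 active means inhibition above the screen-wide mean plus 3 SD, cut at about 13% in these data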;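 further: signal is the Cy5 over europium emission ratio at 671 and 618 nm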
# DNMT1 inh – inhibitors of human DNMT1. AID 588458. DNMT1 molecular beacon, Hinp1I cleavage, fluorescence. inhibition (reported as % activation of signal), % at 10 µM. actives 0.83% (n = 360,000); in the data active means inhibition above about 50%
# UHRF1 MBD2 ctr – blocks human UHRF1 binding to methylated DNA | AID 687016 | UHRF1 binding to methylated oligo, TR-FRET | actives 0.75% (n = 370,000) | inhibition, % at 4.4 µM; in the data active means inhibition above about 21%;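 further: UHRF1 SRA domain binding a hemimethylated CpG hairpin DNA probe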
# PG9 Ab binder – binds the HIV-1 gp120 antibody PG9 | inhibition, % at 6.7 µM | actives 0.43% (n = 360,000) | TR-FRET gp120-PG9 antibody binding; in the data active means inhibition above about 8.5%
# rCAG bind conf – r(CAG) RNA repeat binding, confirmation | shares compounds with rCAG binder | TO-PRO-1 dye displacement fluorescence | inhibition, % at 3 µM | actives 70% (n = 4,300);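 active means inhibition above a per-plate cutoff, the mean inhibition of sample wells plus 3 SD, cut at about 35% in these data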;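 further: loss of TO-PRO-1 fluorescence as compound displaces dye from 1x1 AA loop RNA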
# dCAG dye counter – counter-screen for rCAG RNA binders: DNA CAG dye complex inhibitors; actives 94% (n = 4,300); inhibition, % at 3 µM; AID 652068; d(CAG) DNA oligo TO-PRO-1 dye displacement, fluorescence; shares compounds with rCAG binder;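 active means inhibition above its plate's cutoff, the mean test-well inhibition plus 3 SD, cut at about 4.8% in these data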;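 further: hits displace the dye from DNA and so lower well fluorescence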
# dCAG dye DR – counter-screen for rCAG binders: inhibitors of DNA CAG TO-PRO-1 complex; actives 20% (n = 250); IC50, µM; AID 686960; DNA CAG/GTC duplex TO-PRO-1 dye displacement fluorescence; shares compounds with rCAG binder; in the data active means IC50 below about 10 µM
# A number is an active result; – = inactive; · = no result shown.
SMILES,MBD2 DNA inh,rCAG binder,LEDGF integ inh,DNMT1 inh,UHRF1 MBD2 ctr,PG9 Ab binder,rCAG bind conf,dCAG dye counter,others
O=[N+]([O-])c1ccc2nc(NS(=O)(=O)c3ccccc3[N+](=O)[O-])sc2c1,–,41,–,–,–,–,39,12,
CCc1nnc(NC(=O)CCC(=O)Nc2ccc(Cl)cc2)s1,–,–,–,–,–,–,·,·,
O=S1(=O)N[C@H](Cc2ccccc2)COc2cc(N3CCCC3)ccc21,–,–,–,·,–,·,·,·,
CCc1ccc(-c2cc(C)no2)cc1S(=O)(=O)N1CCCN(Cc2ccc(F)cc2)C1,–,–,–,–,–,–,·,·,
O=C1NC(=S)S/C1=C\c1cc(Cl)ccc1Cl,–,–,–,–,–,–,·,·,
Cc1cc(-c2nc3cccnc3s2)ccc1NS(=O)(=O)c1ccc2c(c1)OCCO2,–,38.0,–,–,–,–,47.2,13.6,
CN(C(=O)/C=C/c1ccc2c(c1)OCO2)c1ccccc1,–,–,–,–,–,–,·,·,
CC(=O)N1CCc2cc(S(=O)(=O)NC3CCN(C(=O)OCc4ccccc4)CC3)ccc21,–,–,–,·,–,·,·,·,
O=c1cc(-c2ccncc2)oc2c1ccc1ccccc12,–,–,–,–,–,–,·,·,
CCN=C1S/C(=C\c2ccc(O)c(OCC)c2)C(=O)N1CC,–,–,–,–,–,–,·,·,
CCOc1ccc(S(=O)(=O)N2CCNC(=O)C2)cc1,–,54,–,–,–,–,–,–,
CC(C)c1cc(N2CCN(C(=O)c3ccco3)CC2)n2c(nc3ccccc32)c1C#N,–,–,–,–,–,–,·,·,
CCC[C@H]1[C@@H](OC(=O)NC2CCCCC2)CC[C@@]23CCCN2C(=O)CCC[C@@H]13,–,·,–,·,–,·,·,·,
O=C(NS(=O)(=O)c1ccc2ccc(S(=O)(=O)NCCSc3ccccc3)cc2c1)c1cccc2ccccc12,–,88,–,·,–,–,88,65,
COc1cc([C@@H]2OC[C@@H]3[C@H]2CO[C@@H]3c2ccc3c(c2)OCO3)ccc1O,–,–,–,–,–,–,·,·,
COc1cc(NS(=O)(=O)c2ccc(N/C=C(\C=O)c3nc4ccccc4o3)cc2)nc(OC)n1,–,35.1,–,–,–,–,38.7,11.4,
Cc1ccc(S(=O)(=O)N2[C@@H](c3ccccc3)C(C(=O)O)=CC[C@H]2c2ccc(C(C)C)cc2)cc1,–,81,–,–,–,–,78,41,
Cc1cc(C(=O)COc2cccc([N+](=O)[O-])c2)c(C)n1C1CC1,–,–,–,–,–,–,·,·,
O=C(c1ccc2c(c1)OCO2)N1CCC(Oc2cccnc2)CC1,–,–,–,·,–,·,·,·,
O=C(OCCN1CCN(C2CN(Cc3cn(Cc4ccccc4C(F)(F)F)nn3)S(=O)(=O)C2)CC1)c1cc2ccccc2o1 (configuration not stated),–,–,–,·,–,·,·,·,
CCCCCCCCCCCCN1[C@@H](CC(C)=O)c2cc(C(F)(F)F)ccc2S1(=O)=O,–,–,–,–,–,–,·,·,
Cc1ccc(OCc2nnn(CC(=O)NS(=O)(=O)c3c(C)noc3C)c2-c2ccccc2)cc1,–,61,–,–,–,–,67,19,
Cc1c([N+](=O)[O-])cc(S(=O)(=O)Nc2ccc(-c3ccc(N4CCCC4)nn3)cc2)cc1[N+](=O)[O-],–,56.2,–,–,–,–,65.2,27.7,
Cc1cc(/C=C2/C(=N)N3C(=NC2=O)SN=C3S(C)(=O)=O)c(C)n1-c1ccc(F)cc1,–,69,–,–,–,–,79,47,
COc1ccc(C(C)=NNc2ccc([N+](=O)[O-])cc2S(=O)(=O)Nc2ccccc2C(=O)O)c(OC)c1,–,76.8,–,–,–,–,93.0,78.2,
Cc1ccc(N=Nc2c(O)[nH]c(=O)[nH]c2=O)cc1S(=O)(=O)Nc1ccc(Br)cc1,–,36,–,–,–,–,–,11,
